Experimental data taken from PubChem BioAssay AID1159580 (chemical genetic matrix, 2015).
The campaign covered roughly 5,500 compounds. About 2,000 (36%) were called active. Another 18% or so got no clear call; they are omitted. Cut-off read from the data, not from the text of the source: active = normalized growth mostly below about 0.91 (no sharp cut-off); inconclusive = no clear call, values can overlap the other calls; inactive = mostly above about 0.92. The list shows a part of the results.

Assay: chemical genetic growth profiling, strain panel (AID 1159580);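 note: tested at 20 µM; growth read once vehicle control cultures reached saturation at 30 °C; 1 = growth at the plate median or of vehicle wells; lower values mean less growth of the strain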
Conditions: growth OD
[1] = S. cerevisiae deletion strains, locus YDL101C, strain DUN1, active compounds read low
[2] = S. cerevisiae deletion strains, locus YHR030C, strain SLT2, active compounds read low

Measured: normalized growth

C/C(=C\c1ccc2c(c1)OCO2)[N+](=O)[O-]
active: S. cerevisiae deletion strains, locus YAR019C, strain CDC15, active compounds read low 0.0944 | S. cerevisiae deletion strains, locus YBL105C, strain PKC1, active compounds read low 0.089 | S. cerevisiae deletion strains, locus YBR135W, strain CKS1, active compounds read low 0.0821 | S. cerevisiae deletion strains, locus YBR136W, strain MEC1, active compounds read low 0.0972 | S. cerevisiae deletion strains, locus YBR160W, strain CDC28, active compounds read low 0.096 | S. cerevisiae deletion strains, locus YDL017W, strain CDC7, active compounds read low 0.103 | S. cerevisiae deletion strains, locus YDL028C, strain MPS1, active compounds read low 0.108 | [1] 0.101 | S. cerevisiae deletion strains, locus YDL108W, strain KIN28, active compounds read low 0.107 | S. cerevisiae deletion strains, locus YDL132W, strain cdc53, active compounds read low 0.121 | S. cerevisiae deletion strains, locus YDL214C, strain PRR2, active compounds read low 0.0871 | S. cerevisiae deletion strains, locus YDR052C, strain DBF4, active compounds read low 0.302 | S. cerevisiae deletion strains, locus YDR054C, strain cdc34, active compounds read low 0.1 | S. cerevisiae deletion strains, locus YDR226W, strain ADK1, active compounds read low 0.112 | S. cerevisiae deletion strains, locus YDR477W, strain SNF1, active compounds read low 0.0948 | S. cerevisiae deletion strains, locus YER123W, strain YCK3, active compounds read low 0.0987 | S. cerevisiae deletion strains, locus YER133W, strain GLC7, active compounds read low 0.0948 | S. cerevisiae deletion strains, locus YFL009W, strain cdc4, active compounds read low 0.0975 | S. cerevisiae deletion strains, locus YFL029C, strain CAK1, active compounds read low 0.0944 | S. cerevisiae deletion strains, locus YFR003C, strain YPI1, active compounds read low 0.123 | S. cerevisiae deletion strains, locus YFR019W, strain FAB1, active compounds read low 0.0927 | S. cerevisiae deletion strains, locus YFR028C, strain CDC14, active compounds read low 0.108 | S. cerevisiae deletion strains, locus YGR040W, strain KSS1, active compounds read low 0.0949 | S. cerevisiae deletion strains, locus YGR052W, strain FMP48, active compounds read low 0.11 | S. cerevisiae deletion strains, locus YGR092W, strain DBF2, active compounds read low 0.0972 | [2] 0.107 | S. cerevisiae deletion strains, locus YHR079C, strain IRE1, active compounds read low 0.113 | S. cerevisiae deletion strains, locus YHR082C, strain KSP1, active compounds read low 0.12 | S. cerevisiae deletion strains, locus YHR205W, strain SCH9, active compounds read low 0.00121 | S. cerevisiae deletion strains, locus YIL147C, strain SLN1, active compounds read low 0.108 | S. cerevisiae deletion strains, locus YJL095W, strain BCK1, active compounds read low 0.107 | S. cerevisiae deletion strains, locus YJL128C, strain PBS2, active compounds read low 0.124 | S. cerevisiae deletion strains, locus YJL157C, strain FAR1, active compounds read low 0.084 | S. cerevisiae deletion strains, locus YJR016C, strain ILV3, active compounds read low 0.0841 | S. cerevisiae deletion strains, locus YJR066W, strain TOR1 (second series), active compounds read low 0.0942 | S. cerevisiae deletion strains, locus YJR066W, strain TOR1, active compounds read low 0.105 | S. cerevisiae deletion strains, locus YKL048C, strain ELM1, active compounds read low 0.106 | S. cerevisiae deletion strains, locus YKL067W, strain YNK1, active compounds read low 0.0865 | S. cerevisiae deletion strains, locus YKL101W, strain HSL1, active compounds read low 0.0966 | S. cerevisiae deletion strains, locus YKL193C, strain SDS22, active compounds read low 0.0838 | S. cerevisiae deletion strains, locus YKL203C, strain TOR2, active compounds read low 0.107 | S. cerevisiae deletion strains, locus YLR113W, strain HOG1, active compounds read low 0.126 | S. cerevisiae deletion strains, locus YLR133W, strain CKI1, active compounds read low 0.0901 | S. cerevisiae deletion strains, locus YLR403W, strain SFP1, active compounds read low -0.000823 | S. cerevisiae deletion strains, locus YML070W, strain DAK1, active compounds read low 0.0897 | S. cerevisiae deletion strains, locus YMR001C, strain CDC5, active compounds read low 0.0887 | S. cerevisiae deletion strains, locus YMR205C, strain PFK2 (second series), active compounds read low 0.0868 | S. cerevisiae deletion strains, locus YMR277W, strain FCP1, active compounds read low 0.0888 | S. cerevisiae deletion strains, locus YNL006W, strain LST8, active compounds read low 0.0816 | S. cerevisiae deletion strains, locus YNL020C, strain ARK1, active compounds read low 0.0897 | S. cerevisiae deletion strains, locus YNL161W, strain CBK1, active compounds read low 0.0823 | S. cerevisiae deletion strains, locus YNL183C, strain NPR1, active compounds read low 0.114 | S. cerevisiae deletion strains, locus YNL207W, strain RIO2, active compounds read low 0.091 | S. cerevisiae deletion strains, locus YNL222W, strain SSU72, active compounds read low 0.0831 | S. cerevisiae deletion strains, locus YNL307C, strain MCK1 (second series), active compounds read low 0.0968 | S. cerevisiae deletion strains, locus YOL078W, strain AVO1, active compounds read low 0.0833 | S. cerevisiae deletion strains, locus YOL136C, strain PFK27, active compounds read low 0.0926 | S. cerevisiae deletion strains, locus YOR061W, strain CKA2, active compounds read low 0.0859 | S. cerevisiae deletion strains, locus YOR119C, strain RIO1, active compounds read low 0.11 | S. cerevisiae deletion strains, locus YOR231W, strain MKK1, active compounds read low 0.108 | S. cerevisiae deletion strains, locus YOR329C, strain SCD5, active compounds read low 0.0841 | S. cerevisiae deletion strains, locus YPL031C, strain PHO85, active compounds read low 0.0922 | S. cerevisiae deletion strains, locus YPL153C, strain RAD53, active compounds read low 0.101 | S. cerevisiae deletion strains, locus YPL204W, strain HRR25, active compounds read low 0.0962 | S. cerevisiae deletion strains, locus YPL209C, strain IPL1, active compounds read low 0.0837 | S. cerevisiae deletion strains, locus YPL256C, strain CLN2, active compounds read low 0.128 | S. cerevisiae deletion strains, locus YPR025C, strain CCL1, active compounds read low 0.0836 | S. cerevisiae deletion strains, locus YPR106W, strain ISR1, active compounds read low 0.0862 | S. cerevisiae deletion strains, locus YPR111W, strain DBF20, active compounds read low 0.142 | S. cerevisiae deletion strains, strain NNK1, active compounds read low 0.0961 | S. cerevisiae deletion strains, strain TSCII, active compounds read low 0.0923

CC(=O)N/C(=C/c1ccc2c(c1)OCO2)C(=O)O
inactive: S. cerevisiae deletion strains, locus YAL013W, strain DEP1, active compounds read low 1.01 | S. cerevisiae deletion strains, locus YBR229C, strain ROT2, active compounds read low 1 | S. cerevisiae deletion strains, locus YCL061C, strain MRC1, active compounds read low 1.02 | [1] 1 | S. cerevisiae deletion strains, locus YDR150W, strain NUM1, active compounds read low 0.915 | S. cerevisiae deletion strains, locus YEL061C, strain CIN8, active compounds read low 1.02 | S. cerevisiae deletion strains, locus YGR078C, strain PAC10, active compounds read low 1 | S. cerevisiae deletion strains, locus YGR229C, strain SMI1, active compounds read low 1.02 | [2] 1.06 | S. cerevisiae deletion strains, locus YHR087W, strain rtc3, active compounds read low 1 | S. cerevisiae deletion strains, locus YJL187C, strain SWE1, active compounds read low 1.01 | S. cerevisiae deletion strains, locus YJR043C, strain POL32, active compounds read low 1.01 | S. cerevisiae deletion strains, locus YJR075W, strain HOC1, active compounds read low 1.02 | S. cerevisiae deletion strains, locus YKL190W, strain CNB1, active compounds read low 1.01 | S. cerevisiae deletion strains, locus YLR039C, strain RIC1, active compounds read low 1.07 | S. cerevisiae deletion strains, locus YLR058C, strain SHM2 (second series), active compounds read low 1.01 | S. cerevisiae deletion strains, locus YLR085C, strain ARP6, active compounds read low 1.02 | S. cerevisiae deletion strains, locus YLR262C, strain YPT6, active compounds read low 1.07 | S. cerevisiae deletion strains, locus YML094W, strain GIM5, active compounds read low 1.01 | S. cerevisiae deletion strains, locus YMR219W, strain ESC1, active compounds read low 1 | S. cerevisiae deletion strains, locus YMR263W, strain SAP30, active compounds read low 1.01 | S. cerevisiae deletion strains, locus YNL153C, strain GIM3, active compounds read low 1.01 | S. cerevisiae deletion strains, locus YNL298W, strain CLA4 (second series), active compounds read low 1.01 | S. cerevisiae deletion strains, locus YNL322C, strain KRE1, active compounds read low 1 | S. cerevisiae deletion strains, locus YNR030W, strain Alg12, active compounds read low 1.01 | S. cerevisiae deletion strains, locus YOL006C, strain TOP1, active compounds read low 1.04 | S. cerevisiae deletion strains, locus YPL055C, strain LGE1, active compounds read low 0.87 | S. cerevisiae deletion strains, locus YPL241C, strain CIN2, active compounds read low 1 | S. cerevisiae deletion strains, locus YPR135W, strain CTF4, active compounds read low 0.998 | S. cerevisiae strains, strain wild type, active compounds read low 1.02
